Hits are enriched below; roughly 1.8% of the tested compounds scored in any of these assays.
Tb PFK block: T. brucei PFK enzyme inhibition | O15648 | T. brucei PFK, ADP-Glo luminescence | Potency, µM (doses to about 57.5 µM), without a hit: at the highest dose activity, negative = inhibition, most hits filed as inhibitors | hit rate 0.17% among 330,000;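 further: 0% = uninhibited 1x PFK enzyme wells and -100% = no-enzyme wells; nearly all actives have a fitted effect of over 60% in size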
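ADP-Glo luminescence quantified ADP after 45 min at room temperature, with 1.25 nM T. brucei PFK, 0.1 mM ATP and 0.5 mM fructose-6-phosphate in pH 8.0 TEA buffer. qHTS titrations up to 57 µM; curves classified by quality.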
GLP1R inv ag: acts as inverse agonist at human GLP-1 receptor; Potency, µM (highest dose often 38.3 µM), for the others: top-dose activity change, negative = inhibition, actives largely listed as inhibitors; hit rate 1.6% among 410,000; P43220; AID 624417; HEK293 GLP-1R CRE-luciferase, luminescence, 24 h; GLP-1R form is constitutively active; further: on the % scale 0 is the no-effect control and ±100 the full control effect; nearly all actives have a fitted effect of over 55% in size
Target sequence (P43220 whole entry, looked up): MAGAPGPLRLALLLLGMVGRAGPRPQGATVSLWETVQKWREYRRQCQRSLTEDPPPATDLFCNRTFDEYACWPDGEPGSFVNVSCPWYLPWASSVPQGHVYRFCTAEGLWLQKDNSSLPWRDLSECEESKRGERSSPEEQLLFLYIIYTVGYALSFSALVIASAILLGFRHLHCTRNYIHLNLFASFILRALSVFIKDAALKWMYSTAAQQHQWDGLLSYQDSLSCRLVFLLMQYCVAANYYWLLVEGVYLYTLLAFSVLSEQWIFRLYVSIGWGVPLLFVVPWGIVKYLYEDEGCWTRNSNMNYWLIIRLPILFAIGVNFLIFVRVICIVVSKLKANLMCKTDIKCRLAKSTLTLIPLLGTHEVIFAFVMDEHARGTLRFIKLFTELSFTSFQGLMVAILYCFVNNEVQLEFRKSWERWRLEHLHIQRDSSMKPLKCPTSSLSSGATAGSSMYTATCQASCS
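qHTS in 1536-well format: reporter HEK293 cells expressing constitutive GLP-1R activity in DMEM + 10% Nu serum, 24 hr with compounds at 37 deg C, luminescence read after 12 min with detection reagent.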
GLP1R ag: activates the human GLP-1 receptor | P43220 | HEK293 GLP-1R CRE-luciferase, luminescence, 4-6 h; cells express a hypersensitive GLP-1R form | Potency, µM (top dose mostly 45.6 µM), without a hit: at the highest dose activation, usual class: activators | hit rate 0.007% among 380,000; further: % of control where 0% means no effect
HEK293 tox: cytotoxicity counter-screen for GLP-1 receptor inverse agonists | HEK293 cAMP-luciferase reporter cells, luminescence, 24 h | Potency, µM (titrated, usually from 38.3 µM), inactives show at the top dose activity change, negative = inhibition, usual class: inhibitors | hit rate 0.13% among 410,000 | AID 624418;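 further: loss of luciferase light is scored as toxicity; on the % scale 0 is the no-effect control and ±100 the full control effect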
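Compound-treated cells are incubated 24 hr at 37 deg C under 5% CO2 after a 12 hour attachment period, then luciferase detection reagent is added and luminescence is measured following 12 min at room temperature; lowered signal indicates toxicity.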
Pin1 inh: human Pin1 inhibition | Q13526 | Pin1 FP peptide displacement, HiFluor488, 10 min | Potency, µM (titrated, usually from 115 µM), for the others: at the highest dose activity, negative = inhibition, most hits filed as inhibitors | hit rate 0.009% among 390,000; active means well fitted inhibition curve with a large enough effect in the polarisation, with a control signal flat, not every such curve was filed as active; inconclusive means small, poorly fitted or top-dose-only effect, or effect the other way, or a change in a side signal; inactive means no such curve, though single readings can be large or run the other way; the % refers to the polarisation; further: on the % scale 0 is the no-effect control and ±100 the full control effect
Target sequence (Q13526 whole entry, looked up): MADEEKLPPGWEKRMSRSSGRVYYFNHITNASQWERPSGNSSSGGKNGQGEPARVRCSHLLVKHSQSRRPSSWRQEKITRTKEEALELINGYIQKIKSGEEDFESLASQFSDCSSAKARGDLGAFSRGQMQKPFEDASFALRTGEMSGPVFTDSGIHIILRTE
PGK inhibitor: inhibitors of T. brucei phosphoglycerate kinase; AID 602233; Potency, µM (top dose mostly 57.5 µM), without a hit: top-dose activity change, negative = inhibition, most hits filed as inhibitors; PGK/GAPDH coupled, Kinase-Glo luminescence, 60 min; hit rate 0.043% among 380,000; P07378; further: on the % scale 0 is the no-effect control and ±100 the full control effect; nearly all actives have a fitted effect of over 60% in size
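Luminescent ATP detection (Kinase-Glo Plus) follows a 60-minute room-temperature incubation, with wells lacking PGK as controls. Buffer: 100 mM TEA (pH 7.6), 5 mM MgCl2, 0.01% Tween-20. Coupling enzyme GAPDH (100 nM final) supplies unstable 1,3-BPG in-well.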
Numbers without * were called inactive; i = inactive; ? = inconclusive; . = no result given; [ ] = another dose, or the depositor's remark. Unless noted, the call rests on the fitted dose curve; in most records, active means well fitted curve in the direction sought with a large enough effect; inconclusive means small, poorly fitted or top-dose-only effect, or another doubt; inactive means no such curve, though single readings can be large; an effect the other way counts as inactive or inconclusive. Potency means the concentration at half of the fitted maximal effect.

SMILES	Tb PFK block	GLP1R inv ag	GLP1R ag	HEK293 tox	Pin1 inh	PGK inhibitor
CCOC(=O)c1ccc(NC(=S)N(CCCN(CC)CC)Cc2ccco2)cc1	-2%	?	11%	3%	-2%	-3%
O=C(CC1S/C(=N/N=C2CCCCCC2)NC1=O)Nc1ccccc1F (stereo not given)	1%	6%	0%	?	-1%	-2%
CCOc1ccccc1NC(=O)c1nc(SC(C)C)ncc1Cl	.	-6%	.	20%	6%	i
Cc1cc(Nc2cccc(C(F)(F)F)c2)nc2ccc(NC(=O)c3cccc(Cl)c3)cc12	.	2.8µM*	-17%	?	2%	2%
O=C(CSc1nc2ccccc2o1)Nc1nc2c(s1)CCCC2	.	2.5µM*	-8%	-16%	?	0%
COc1ccc(C(=O)O/N=C(\C)c2ccccc2)cc1	-13%	-17%	-19%	8%	3%	22µM*
O=C(NCCc1ccccc1F)c1ccc2c(c1)OCCO2	-10%	0.89µM*	-3%	15%	-5%	-11%
Cc1nn(C(C)C(=O)NCc2ccco2)c(C)c1[N+](=O)[O-] (stereo not given)	-2%	5%	2%	9%	-3%	-11%
O=C(COc1ccc(Br)cc1CO)Nc1ccc(S(=O)(=O)N2CCCCC2)cc1	4%	10µM*	-3%	-1%	18%	-9%
COc1cc(F)c(S(=O)(=O)N2CCCN(S(=O)(=O)c3cccc(NC(C)=O)c3)CC2)c(F)c1	.	.	.	.	1%	.
CC(Oc1cccc(Cl)c1)C(=O)Nc1cc(Cl)ccc1N1CCOCC1 (stereo not given)	0%	13µM*	12%	-1%	4%	-10%
Cc1cccc(C)c1OCCOC(=O)c1n[nH]c2ccccc12	-2%	?	30%	-4%	?	-3%
CCC(C)Nc1nc2c(c(=O)[nH]c(=O)n2C)n1Cc1ccc(F)cc1 (stereo not given)	.	34%	.	6%	-7%	-8%
Cc1ccc(Cn2c(C3CCCN3c3nc(-c4cc(Cl)c(N)c(Cl)c4)cs3)nc3cc(C(=O)NCCCO)ccc32)cc1 (stereo not given)	.	1%	-3%	0%	38%	5%
CCC(C)NC(=S)Nc1ccc2nc(N3CCN(CC)CC3)cc(C)c2c1 (stereo not given)	-3%	3.5µM*	-1%	?	0%	-1%
C[C@@H]1C[C@H]2[C@@H]3CCC4=CC(=O)C=C[C@]4(C)[C@@]3(F)C(O)C[C@]2(C)[C@@]1(O)C(=O)CO (stereo not given in full)	.	.	.	.	1%	.
CCCSc1nsc(NC(=O)C(c2ccccc2)c2ccccc2)n1	0%	3.2µM*	-11%	?	19%	-16%
CC(C)(C)NCC(O)(c1ccc(Cl)cc1)c1ccc(Cl)cc1	-4%	4.5µM*	0%	?	0%	-9%
O=C(CNC(=O)C1COc2ccccc2O1)N/N=C\c1ccc(Br)cc1 (stereo not given)	-11%	10µM*	13%	3%	-1%	7%
COc1ccc(/C=C/C(=O)C(C(N)=O)=C2SCCS2)cc1	-1%	14%	-22%	-1%	53%	-6%
COc1ccc2nc(C)cc(NCc3cccc(C(F)(F)F)c3)c2c1	0%	2.8µM*	4%	?	-3%	i
Cc1cccc(C(=O)Nc2nnc(S(=O)(=O)N(C)c3ccccc3C)s2)c1	.	?	.	-26%	2%	5%
O=C(Nc1ccc(Cl)cc1)NC1CCCC1Cc1ccco1 (stereo not given)	-19%	5.6µM*	-7%	10%	23%	-5%
Cc1cc(NC(=O)c2cccn2-c2nnc(N3CCCCC3)s2)ccc1Br	.	10µM*	.	-11%	26%	-1%
Cc1ccc(C)c(NC(=O)C2(C)CC3c4ccccc4C2c2ccccc23)c1 (stereo not given)	-6%	-11%	4%	16%	2%	-5%
SMILES	Tb PFK block	GLP1R inv ag	GLP1R ag	HEK293 tox	Pin1 inh	PGK inhibitor
Cc1[nH]nc2ncc(C(=O)c3ccccc3O)cc12	0%	10µM*	-11%	-5%	13%	i
CCOC(=O)c1sc(NC(=S)NC(=O)c2ccccc2)c(C(=O)OCC)c1C	-3%	5%	-8%	-5%	5%	1%
COc1ccccc1-c1nc(-c2ccccn2)no1	?	3.5µM*	-23%	-1%	0%	?
Cc1ccc(-c2nc(C)c(C(=O)O)s2)cc1	-2%	10µM*	-4%	-7%	0%	i
Cc1ccc(C)c(N2CCN(C(=S)Nc3ccc4nc(N5CCOCC5)cc(C)c4c3)CC2)c1	-10%	?	-1%	10%	1%	-2%
O=C(O)/C=C(/CC(=O)O)C(=O)O	.	.	-5%	.	.	.
Cc1ccc(C)c(C(=O)COC(=O)c2n[nH]c3ccccc23)c1	0%	10µM*	13%	-2%	-1%	-7%
CCOC(=O)c1cc(-c2ccc(F)cc2)n(CCC(=O)Nc2ccccc2OC)c1C	.	10µM*	.	-3%	27%	-9%
CC(=NNC(=S)N1CCN(C2CCCCCC2)CC1)c1ccccn1	.	-70%	6%	0.32µM*	15%	-4%
Cc1ccsc1/C=N/Nc1ccc(C(=O)O)cc1	-5%	?	-8%	2%	-6%	.
CCC(C(=O)Nc1ccc(C(=O)OC)cc1)n1nc(-c2ccc(C)cc2)c2c(c1=O)CCCC2 (stereo not given)	.	2.5µM*	.	2%	39%	-6%
O=C(c1cccc(F)c1)N1CCC(c2c[nH]c3ccccc23)(c2c[nH]c3ccccc23)CC1	.	?	.	1%	5%	9%
CC1=CCC(C(=O)N/N=C/c2cccs2)C(c2ccc(F)cc2)C1 (stereo not given)	4%	10µM*	0%	-14%	-7%	-4%
COc1cc2c(N3CCN(C(=O)Nc4ccc(OC(C)C)cc4)CC3)ncnc2cc1OCCCN1CCCCC1	.	.	15%	.	.	.
CCCn1nc(NC(=O)c2cccc(Cl)c2)c2cc3cccc(C)c3nc21	.	6%	.	-7%	24%	-7%
c1ccc(P(c2ccccc2)c2cnc3ccccn23)cc1	.	.	.	.	-1%	.
COc1ccccc1N1CCN(C2CCCCC2NS(=O)(=O)c2ccccc2)CC1 (stereo not given)	-5%	10µM*	-5%	0%	-5%	i
CCc1ccc(-n2c(=O)c3cccnc3n2CC(=O)Nc2ccccc2C(F)(F)F)cc1	.	-13%	.	1%	18%	9%
CCN(CC)c1cc(C)c2cc(NC(=O)/C=C/c3cc(OC)c(OC)c(OC)c3)ccc2n1	.	11µM*	.	?	15%	i
COc1ccc(Br)c(C(=O)Nc2cc3c(cc2N2CCCCC2)n(C)c(=O)c(=O)n3C)c1	.	18%	.	-1%	0%	-3%
